Only some compounds are listed: those with a hit (about 2.4% of all), similar ones and a draw of the others.
POLH inh – DNA polymerase eta (human) inhibition; Q9Y253; recombinant Pol eta, fluorescent DNA replication assay; Potency, µM (top dose mostly 114 µM), without a hit: at the top dose activity change, negative = inhibition, usual class: inhibitors; 390,000 compounds, 1.2% hits; AID 588591; note: % is set by controls: 0 for no effect and ±100 for the full control effect
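Fluorescent replication assay: 50 nM final substrate added after a 15 min room-temperature compound preincubation with 10 nM enzyme. Signal taken at 0 min and again at 10 min.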
POLB inh – inhibitors of human DNA polymerase beta. P06746. Pol beta primer extension/strand displacement, fluorescence kinetic. Potency, µM (highest dose often 114 µM), for inactives: top-dose activity change, negative = inhibition, hits mostly inhibitors. 340,000 compounds, 1.3% hits. AID 485314; note: % is set by controls: 0 for no effect and ±100 for the full control effect
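Human Pol beta at 10 nM; strand-displacement substrate 50 nM final. Compound exposure 15 min at room temperature before start, reaction 10 min at room temperature.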
POLI inh – inhibitors of human DNA polymerase iota | Pol iota fluorescent replication assay, 10 min | Potency, µM (titrated, usually from 115 µM), inactives show top-dose activity, negative = inhibition, actives largely listed as inhibitors | 390,000 compounds, 1% hits
Target sequence (Q9UNA4 whole entry, looked up): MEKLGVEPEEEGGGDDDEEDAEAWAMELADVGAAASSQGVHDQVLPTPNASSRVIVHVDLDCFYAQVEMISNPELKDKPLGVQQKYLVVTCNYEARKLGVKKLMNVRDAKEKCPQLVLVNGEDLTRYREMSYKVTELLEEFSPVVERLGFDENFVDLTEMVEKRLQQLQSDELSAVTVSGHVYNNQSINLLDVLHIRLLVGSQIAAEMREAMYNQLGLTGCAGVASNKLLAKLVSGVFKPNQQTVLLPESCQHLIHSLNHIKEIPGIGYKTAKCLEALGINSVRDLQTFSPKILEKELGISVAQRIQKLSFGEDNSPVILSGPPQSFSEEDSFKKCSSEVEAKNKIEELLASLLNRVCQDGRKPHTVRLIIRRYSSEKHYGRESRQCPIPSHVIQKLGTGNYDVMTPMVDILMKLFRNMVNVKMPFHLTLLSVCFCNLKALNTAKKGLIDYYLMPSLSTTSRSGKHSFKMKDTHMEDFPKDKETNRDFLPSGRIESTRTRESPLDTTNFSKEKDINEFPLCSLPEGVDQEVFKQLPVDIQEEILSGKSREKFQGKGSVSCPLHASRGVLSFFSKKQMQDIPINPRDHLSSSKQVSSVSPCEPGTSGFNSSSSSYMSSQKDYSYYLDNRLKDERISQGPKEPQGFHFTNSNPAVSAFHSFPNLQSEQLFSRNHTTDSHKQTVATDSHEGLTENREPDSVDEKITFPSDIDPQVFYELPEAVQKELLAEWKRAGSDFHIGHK
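Fluorescent replication assay read twice, at 0 min and 10 min after adding 50 nM (final) substrate. Enzyme (10 nM) and compounds were first incubated 15 min at room temperature; enzyme-free buffer wells were negative controls.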
Pol kappa inh – blocks human DNA polymerase kappa activity; Q9UBT6; purified Pol kappa, fluorescent DNA synthesis assay, 10 min; Potency, µM (highest dose often 107 µM), for inactives: at the top dose activity, negative = inhibition, usual class: inhibitors; 400,000 compounds, 0.53% hits; AID 588579; note: % is set by controls: 0 for no effect and ±100 for the full control effect
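Fluorescent qHTS in 1536-well format: enzyme (10 nM) and compound sat 15 min at room temperature before 50 nM substrate (final) was added. Signal taken at 0 and 10 min; no-enzyme buffer wells were negative controls.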
WRN helicase inh – blocks human WRN helicase; Q14191; Potency, µM (top dose mostly 114 µM), for the others: at the highest dose activity change, negative = inhibition, actives largely listed as inhibitors; 360,000 compounds, 0.46% hits; WRN helicase unwinding, fluorescent forked duplex, kinetic; note: % is set by controls: 0 for no effect and ±100 for the full control effect; nearly all actives have a fitted effect of over 55% in size
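Fluorescence dequenching readout, ex 525 nm/em 598 nm, kinetic mode: forked duplex DNA (100 nM final) with adjacent fluorophore and quencher unwound by WRN (20 nM final) with 2 mM ATP. Compound preincubation 15 min, room temperature.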
FEN1 inh – human FEN1 inhibition; Potency, µM (highest dose often 114 µM), without a hit: at the top dose activity change, negative = inhibition, usual class: inhibitors; Recombinant FEN1 flap cleavage, fluorescence, 15 min; AID 588795; 390,000 compounds, 0.35% hits; P39748; note: % is set by controls: 0 for no effect and ±100 for the full control effect; nearly all actives have a fitted effect of over 65% in size
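Reaction started by adding substrate (50 nM final) to 10 nM enzyme after 15 min room-temperature compound preincubation. Reads at 0 and 15 min, with data normalized and fitted to a four-parameter Hill equation.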
Active calls of the source: *; ? = inconclusive; · = no result shown; [ ] = dose if it differs, or a comment. Calls come from the whole dose curve; as a rule, active = well fitted curve in the direction sought with a large enough effect; inconclusive = small, poorly fitted or top-dose-only effect, or another doubt; inactive = no such curve, though single readings can be large; an effect the other way counts as inactive or inconclusive. Potency is the fitted concentration of half-maximal effect.

SMILES	POLH inh	POLB inh	POLI inh	Pol kappa inh	WRN helicase inh	FEN1 inh
C=CCNC(=O)CN1CCC(O)(c2ccc(F)cc2)CC1	-13%	-2%	100µM*	-10%[60.1 µM]	-4%[57.1 µM]	2%
COCCCn1cnc2c(c1=O)c1nc3ccccc3nc1n2-c1ccc(C)cc1	-5%	35µM*	6%	-11%	-1%	-3%
O=C(N/N=C/c1ccc(OCC(=O)N2CCCCC2)cc1)c1ccccc1O	-4%	-1%	11%	-6%	-30%	-2%
Cc1cccc(N2C(=O)/C(=C\c3ccc(C(=O)O)cc3)c3ccccc3C2=O)c1	45µM*	-7%	46%	-19%	-3%	-1%
COc1ccc2[nH]c(C(O)C(O)c3nc4c(OC)c(OC)ccc4[nH]3)nc2c1OC (configuration not stated)	·	·	111%	-20%	·	?
CNc1ccccc(C(=O)/C=C/c2ccccc2OC)c1=O	14µM*	50µM*	?	-17%	?	0%
O=C(CC1N=C2c3ccccc3N=C(SCC(=O)Nc3cccc(C(F)(F)F)c3)N2C1=O)NCc1cccs1 (configuration not stated)	-17%	?	-1%	11%	·	-6%
N#CC(=Cc1ccc(O)c(O)c1)C(=O)NCc1ccccc1	·	·	71µM*	-29%	·	-19%
CCCCCC/C(C)=C1/SC(=S)NC1=O	-18%	6%	?	-7%	-16%	-7%
Cc1ccc(-n2c(SCc3cc(=O)n4ccsc4n3)nnc2-c2cccnc2)c(C)c1	4%	18µM*	?	-9%	-9%[57.1 µM]	0%
CCN=C1SC(C(=O)Nc2cc(Cl)cc(Cl)c2)CC(=O)N1CC (configuration not stated)	-2%	-23%	116%	-2%	3%	5%
COc1ccc(-c2nc3ccc(C)cn3c2NCc2ccccc2)cc1SC1CCCCC1	45µM*	·	22µM*	10%	11%	5%
O=C(c1cc(Br)c(Br)s1)N1CCOCC1	-12%	·	29%	-3%	0%	-10%
O/N=C1\CCC\C1=C/c1ccco1	-32%	-17%	?	?	-8%[57.1 µM]	0%
CC(Oc1ccc2c(c1)oc(=O)c1ccccc12)C(=O)NC(Cc1c[nH]c2ccc(O)cc12)C(=O)O (configuration not stated)	?	?	-23%	-7%	-6%	-19%
COc1cccc(N2CCN(C(=O)c3cnc4c(-c5ccccc5)c(C)nn4c3C)CC2)c1	-15%	1%	-12%	1%	·	-6%
COc1ccc(NC(=O)c2c(NCc3ccc(OC)c(OC)c3OC)sc3c2CCC3)c(OC)c1	-23%	-26%	13%	-5%[60.1 µM]	·	9%
CCOc1ccc(N=C2NC(=O)S/C2=C\c2ccc(OC)cc2)cc1	-10%	10µM*	?	-8%	-16%[57.1 µM]	-16%
COc1ccc(C2/C=C\CN([S+](=O)([O-])c3ccc4ccccc4c3)C(C)C(=O)N2Cc2ccc(F)cc2)cc1 (configuration not stated)	·	·	-3%	0%	·	-15%
Cc1ccc2onc(CC(=O)N3CCN(c4ccc(F)cc4)CC3)c2c1	-6%	3%	-11%	-5%	·	-14%
c1cncc(CNc2ncncc2-c2ccc3c(c2)OCO3)c1	·	·	·	-1%[60.1 µM]	·	·
O=C(O)/C(=C\c1ccc(F)cc1)c1ccc(-c2ccccc2)cc1	-11%	?	108%	-5%	-32%	-6%
CCc1ccccc1N(C)C	·	·	26%	12%	·	8%
N/C(=N\OC(=O)c1ccc(Cl)cc1Cl)c1ccccn1	-10%	-12%	-1%	-28%	0%	-6%
O=C(Oc1coc(CSc2nnc(NC(=O)c3cccs3)s2)cc1=O)c1ccccc1	?	13µM*	?	?	-34%	1%
SMILES	POLH inh	POLB inh	POLI inh	Pol kappa inh	WRN helicase inh	FEN1 inh
COc1ccc(NC(=O)CNC(=O)Cn2c(C)cc3ccccc3c2=O)cc1OC	-25%	32µM*	38%	6%	-19%	8%
CNCc1ccccc1Sc1cc(O)ccc1O	-18%	6%	?	-16%	32µM*	?
Cc1ccc(CNC(=O)c2sc3nc4n(c(=O)c3c2C)CCCC4)cc1	-20%	?	3%	-3%	·	-7%
CN(C)[C@H]1C(=O)C(C(=O)NCN2CCCC2)=C(O)[C@]2(O)C(=O)C3=C(O)c4c(O)cccc4[C@](C)(O)[C@H]3C[C@H]12	·	·	·	3.8µM*	·	·
COC(=O)C1=C(C)N(c2ccc(C)c(C)c2)/C(=C/c2ccco2)C1=O	-3%	22µM*	?	-21%	?	0%
Cc1ccc(C)c(NC(=O)CN(C)C(=O)c2cccc(N3C(=O)CCC3=O)c2)c1	-1%	·	27%	9%	-2%	-2%
Cn1nnnc1SCC1=C(C(=O)O)N2C(=O)[C@@H](NC(=O)[C@@H](O)c3ccccc3)[C@@H]2SC1	·	·	·	-16%[12 µM]	·	·
Cc1cc2nc(-c3ccc(SCC(=O)Nc4ccc5c(c4)OCCO5)nc3)[nH]c2cc1C	-18%	?	?	-23%	-22%	-12%
Cc1ccc(-c2ccc(=O)n(CC(=O)N3CCN(c4cccc(C)c4)C(C)C3)n2)cc1 (configuration not stated)	-18%	4%	79µM*	-12%	-7%	-3%
N=c1c(S(=O)(=O)c2ccc(Cl)cc2)cc2c(=O)n3ccccc3nc2n1Cc1ccco1	?	8.9µM*	?	9%	10%	1%
CCN(c1ccc(C)c(C)c1)S(=O)(=O)c1ccc2c(c1)CCN2C(=O)CCC(=O)O	-12%	89µM*	7%	8%	-7%	-16%
COc1ccc(-c2noc(C3CCCN(C(=O)c4ccc(F)cc4)C3)n2)cc1 (configuration not stated)	-5%	1%	38%	-10%	12%	89µM*
Clc1ccc(OCc2nc(-c3ccc(-n4cccc4)cc3)no2)cc1	-9%	0%	89µM*	-22%	·	-9%
O=C(N/N=C/c1ccc(Sc2ccccn2)o1)c1cc2ccccc2cc1O	18µM*	18µM*	20µM*	28µM*	?	50µM*

From PubChem
